SMILES strings stand for the structures. “And” between values parts separate entries of the source, which are not always exact repeats. Equal values may be shown once. The campaign covered roughly 75,000 compounds. About 20 (0.03%) were called active. About 1% were inconclusive and are not listed. A selection follows. A number with no mark means an inactive call. The call rests on the fitted dose curve; in most records, active means well fitted inhibition curve with a large enough effect; inconclusive means small, poorly fitted or top-dose-only effect; inactive means flat fitted curve, though single readings scatter.

Results on 52 compounds are retold here after PubChem BioAssay AID900 (National Center for Advancing Translational Sciences (NCATS), 2007).

The target of this experiment is Caspase-1 (Homo sapiens) (UniProt P29466). Briefly: qHTS Assay for Allosteric/Competitive Inhibitors of Caspase-1.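 Further: plate controls were vehicle for no effect and no substrate for full effect.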 The note with it: Caspase-1 enzyme, Ac-WEHD-AFC fluorogenic rate; series mostly up to 57.5 µM; activity change, negative = inhibition: at the top concentration. An excerpt: NIH Molecular Libraries Screening Centers Network [MLSCN]
NIH Chemical Genomics Center [NCGC]
PI Name: Dr. James Wells,
Dr. Enrique Perez-Paya, Dr.Janice Williams, Dr. Dennis Wolan, a person
The caspases (Cysteine Aspartyl Protease) comprise a related family of 14 dimeric proteases that are critical mediators of apoptosis (programmed cell death) and inflammation. The caspases represent an important class of drug targets for stroke, ischemia, cancer and inflammatory diseases. […] One goal of this project was to identify compounds that act as allosteric inhibitors via stabilizing the procaspase form of the enzyme. Previous work in Well's laboratory has shown that such allosteric inhibitors can be identified and these act by binding at the dimer interface of enzyme (Hardy, Lam et al., 2004).
The biochemical assay was configured using purified caspase 1 at a high enzyme concentration to promote formation of the homodimers and thus facilitate the identification of allosteric inhibitors. The overall goal was to identify reversible inhibitors with better drug-like properties than the currently available set of aspartyl-containing peptidomimetics that covalently bind the active site. Caspase 1 was assayed using the profluorescent substrate Ac-WEHD-AFC. After initiation of the assay with substrate the plates were rapidly read using an automated robotic system (Kalypsys, Inc.) to maintain consistent timing. A kinetic mode of detection was used where the initial rate was collected (estimated final product formation was ~10%). Compounds were screened as a concentration-titration series that ranged from 57 uM to 0.7 nM. Below is the protocol used for caspase 1.
NCGC Assay Protocol Summary:
Caspase 1 was prepared in buffer (50 mM HEPES pH 7.5, 50 mM KCl, 200 mM NaCl, 10 mM DTT, 0.1% CHAPS) at a concentration of 66.6 nM and 3 uL was dispensed to all wells using black solid Kalypsys 1536-well plates. 20 nL of DMSO containing compounds was added using a pin-tool (Kalypsys Inc.) to columns 5-48. Then 20 nL of DMSO solution from a control plate was added to columns 1-4. Controls were: Column 1, 16 point titration with each concentration in duplicate (1:1 dilutions in DMSO; final starting concentration was 57 uM) of the caspase 1 inhibitor Ac-WEHD-CHO (Alexis Biochemicals); Column 2, a 16 point titration with each concentration in duplicate of the free AFC fluorophore prepared in DMSO (Alexis Biochemicals), final starting was 40 uM; Column 3 neutral (DMSO only) control; Column 4: DMSO alone, to serve as a negative control (no substrate was added). Then 1 uL of 20 uM the substrate Ac-WEHD-AFC (Alexis Biochemicals) prepared in the same buffer was dispensed to all wells except columns 2 and 4 and the plates were immediately transferred (< 1 min) to the Viewlux. The plates were then exposed using 405 nm excitation/520 nm emission filters for 4 sec and read at 20 sec intervals for 3 min. Final enzyme concentration was 50 nM and the final substrate concentration was 5 uM.
Concentration-response curves were fitted to the data calculated from slope of the linear regression of fluorescent intensity versus time (the rate). The concentration-effect curves were then classified based on curve quality (r2), response magnitude and degree of measured activity. […] Inconclusive compounds had appreciable concentration-dependent effects on both the measured rate and the interpolated basal fluorescence intensity at the start of the reaction but where the basal fluorescent intensity was marginal (e.g. < 10-fold). Inconclusive compounds also encompass highly fluorescent compounds (>100-fold increases in fluorescent intensities values relative to controls) where artificial concentration-dependent decreases in the rate occurred at high compound concentrations due to fluorescent interferences.
Keywords: Caspase 1, proteases, profluorescent, MLSMR, MLSCN, NIH Roadmap, qHTS, NCGC
On the technique in general: Quantitative high-throughput screening tests each substance at several concentrations.
As for `CC(C)N(CCNC(=O)c1ccc(-n2c(=O)c(=O)[nH]c3ccccc32)cc1)C(C)C`, the “activity change, negative = inhibition” value is -4.26%.

In the case of `Cc1ccccc1CSCC(=O)NC(=O)NC(C)(C)C`, the “activity change, negative = inhibition” value was 0.035%.

On to `O=C(O)CCC(=O)NCc1ccc2[nH]c3c(c2c1)CCCC3`, for which the “activity change, negative = inhibition” value was -11.4%.

On to `CCn1ncc(C2=NOC(C(=O)Nc3ccccc3C(=O)OC)C2)c1C` (configuration not stated), for which the “activity change, negative = inhibition” value is -4.14%.

For the compound `CO[C@H]1COC(=O)[C@@H](C)NC(=O)C/C=C\[C@@H](C)[C@H](OC)COC(=O)C/C=C\[C@@H]1C`, the activity change, negative = inhibition was 1.2% [at 11.5 µM].

Regarding `CO/N=C\[C@@H](C)[C@H](OCc1ccccc1)C(C)C`, the activity change, negative = inhibition was 1.85% [at 11.5 µM].

Turning to `CC(=O)OCC(=O)C1CCC2C3CCC4=CC(=O)CC[C@@]4(C)C3CC[C@]12C` (some centres not stated), the “activity change, negative = inhibition” value is 2.9%.

`CC(C)[C@@H](OCc1ccccc1)[C@H](C)/C=N\OC[C@@H](C)[C@H](OCc1ccccc1)C(C)C`: the activity change, negative = inhibition is -1.54% [at 11.5 µM].

Turning to `COC(=O)CC1C(C)(C)C(OC(C)=O)C2CC3=C4CC(=O)OC(c5ccoc5)[C@]4(C)CCC3[C@@]1(C)C2=O` (some centres not stated), the “activity change, negative = inhibition” value is 0.908%.

For `O=C(CSc1nc2ccccc2[nH]1)c1cccs1`, the “activity change, negative = inhibition” value is 1.91%.

`CC(=O)Oc1c2c(c3c(c1CC=C(C)C)O[C@@]14C(=CC5CC1C(C)(C)OC4(C/C=C(\C)C(=O)O)C5=O)C3=O)OC(C)(CCC=C(C)C)C=C2` (some centres not stated): the “activity change, negative = inhibition” value was -4.73%.

In the case of `Cc1cc(C)cc(C#CC2C=CC(Oc3ccc(C4CCCC4)cc3)C(CO)O2)c1` (configuration not stated), the activity change, negative = inhibition is -0.183% [at 11.5 µM].

With `Cc1sc2c(c1C)c(=O)n(-c1ccccc1)c1nncn21`, the “activity change, negative = inhibition” value is 0.0448%.

As to `CC(C)CN1CCc2nc(-c3ccccc3)c3c(c2C1)COC(C)C3` (configuration not stated), the activity change, negative = inhibition is -0.646% [at 11.5 µM].

For `C=CCOC(=O)C(C(C)=O)C(NC(=O)OC)c1ccccc1` (configuration not stated), the activity change, negative = inhibition is -2.17% [at 11.5 µM].

In the case of `COc1c(C(C)C)oc2cc3oc(=O)ccc3cc12`, the “activity change, negative = inhibition” value is -1.57%.

Take `Cc1oc(C)c(C(=O)NCCCC(=O)O)c1C(=O)NCCCC(=O)O`: the “activity change, negative = inhibition” value is 0.175%.

As to `CC(CCC(=O)O)C1CCC2C3C(O)C[C@@H]4CC(O)CC[C@@]4(C)C3CC[C@@]12C` (some centres not stated), the activity change, negative = inhibition entry was “inactive”.

For the compound `CN(C)CCc1c[nH]c2ccc(Cn3cncn3)cc12`, the “activity change, negative = inhibition” value is -1.76%.

In the case of `Nc1ncn(C2OC(CO)C(O)C2O)c(=O)n1` (configuration not stated), the “activity change, negative = inhibition” value is -1.92%.

Regarding `Cc1occc1C(=O)Nc1nnc(C2CCCCC2)s1`, the “activity change, negative = inhibition” value was -2.34%.

For the compound `Oc1ccc2c(c1)OCC1c3cc4c(cc3OC21)OCO4` (configuration not stated), the “activity change, negative = inhibition” value is -0.0099%.

As to `C#CCC(C(=O)OC)(C(=O)OC)C(C[N+](=O)[O-])c1ccccc1` (configuration not stated), the activity change, negative = inhibition is -0.949% [at 11.5 µM].

`O=C(c1cccs1)N1CCN(Cc2ccc3c(c2)OCO3)CC1`: the “activity change, negative = inhibition” value was -3.62%.

On to `C=C[C@](C)(O)CCC1C(=C)CCC2[C@@](C)(CO)CCC[C@@]12C` (some centres not stated), for which the “activity change, negative = inhibition” value is 1.13%.

`C=C1C([C@@]2(C)C(OC(C)=O)CC(=O)O[C@@](C)(COC(C)=O)C2CC(=O)OC)C(OC=O)C(OC(=O)C(O)C(C)CC)[C@]2(C)C(c3ccoc3)CC(=O)C12O` (some centres not stated): the “activity change, negative = inhibition” value was -0.335%.

With `CSc1ccc(Cl)c(C(=O)OCC(=O)N2CC(C)OC(C)C2)c1` (configuration not stated), the “activity change, negative = inhibition” value is -2.09%.

In the case of `CC(C)(C)c1ccc(OC2C=CC(C#Cc3ccccc3)OC2CO)cc1` (configuration not stated), the activity change, negative = inhibition is -6.01% [at 11.5 µM].

Regarding `COc1cccc([C@H]2Oc3ccc(OC)cc3/C(=N\OCC[C@@H]3C=C[C@H](OC(C)=O)[C@H](COC(C)=O)O3)[C@@H]2O)c1`, the activity change, negative = inhibition was -0.817% [at 11.5 µM].

Consider `CC(=O)OCCC(C)C`, for which the “activity change, negative = inhibition” value was -2.94%.

Turning to `CCCNC(=O)OC[C@@H]1O[C@H](c2ccccc2)C=C[C@@H]1Oc1ccc(OC)cc1`, the activity change, negative = inhibition is -0.962% [at 11.5 µM].

On to `CO[C@H]1COC(=O)C/C=C\[C@H](C)COC(=O)[C@@H](OCc2ccccc2)/C=C\[C@@H]1C`, for which the activity change, negative = inhibition was -1.1% [at 11.5 µM].

`C=CCNC(=O)CCCC(=O)NCC=C`: the “activity change, negative = inhibition” value is -0.805%.

`Oc1cc(O)c2c(c1)OC(c1ccc(O)c(O)c1)C(O)C2` (configuration not stated): the “activity change, negative = inhibition” value was -1.07%.

With `Cn1c(=O)n2n(c1=O)[C@H]1[C@H](O)[C@H]3O[C@H]3C(=O)[C@H]1CC2`, the activity change, negative = inhibition is 1.82% [at 11.5 µM].

For the compound `N#Cc1c(/N=C/N2CCCC2)oc(-c2ccccc2)c1-c1ccccc1`, the “activity change, negative = inhibition” value is -3.24%.

With `O=C(c1ccc(-n2cnnn2)cc1)N1CCN(C(c2ccccc2)c2ccccc2)CC1`, the “activity change, negative = inhibition” value is -2.39%.

With `CC(C)CO/N=C1/C[C@@H](O)[C@@H](O)[C@@H]2[C@@H]3C(=O)N(C[C@@H]4CCCO4)C(=O)[C@H]3CC[C@@H]12`, the activity change, negative = inhibition was -2.12% [at 11.5 µM].

`COC(=O)c1ccc(C(NC(=O)OCc2ccccc2)/C(C)=C/[C@@H](C)C(=O)NCc2cc(C)on2)cc1` (some centres not stated): the “activity change, negative = inhibition” value is -1.01%.

Turning to `COC(=O)[C@@H]1C[C@@]2(O)[C@H](O)[C@H](O)[C@H](O)C[C@H]2N1Cc1ccc(C)s1`, the “activity change, negative = inhibition” value was 1.18%.

As for `OC(CCl)CCl`, the “activity change, negative = inhibition” value was -4.21%.

As to `CCCn1c(-c2ccc(F)cc2)nc2c(NC3CCN(Cc4ccccc4)C3)nc(C)nc21` (configuration not stated), the “activity change, negative = inhibition” value is -1.74%.

As to `CO[C@@H]1COC(=O)C/C=C\[C@H](C)[C@@H](NS(=O)(=O)c2ccc(C)cc2)COC(=O)C/C=C\[C@@H]1C`, the activity change, negative = inhibition is 2.78% [at 11.5 µM] and -1.73% [at 11.5 µM].

For the compound `COC(=O)C1=C(N)Oc2cc(C)oc(=O)c2C1c1cccnc1` (configuration not stated), the “activity change, negative = inhibition” value was -0.354%.

With `COC(=O)C(C(=O)OC)[C@@H]1CCCC(=O)C1`, the activity change, negative = inhibition is -6.21% [at 11.5 µM].

Take `CO[C@H]1COC(=O)CCC[C@@H](C)[C@H](OC)COC(=O)[C@@H](C)NC(=O)C/C=C\[C@@H]1C`: the activity change, negative = inhibition was -4.01% [at 11.5 µM].

Consider `CC(C)C(NC(=O)OCc1ccccc1)C(=O)OCC(=O)N1C(C)CCCC1C` (configuration not stated), for which the “activity change, negative = inhibition” value is 2.43%.

In the case of `Cc1c(O)cc(O)c2c(=O)c(-c3ccc(O)cc3)coc12`, the “activity change, negative = inhibition” value was 4%.

For the compound `C/C(CCN1CCCCc2nc(C)c(C)cc21)=N\O[C@@H](C)c1cn([C@@H]2COC[C@@H]2O)nn1`, the activity change, negative = inhibition was -3.82% [at 11.5 µM].

Turning to `Cc1cc(NC(=O)COn2nnc3ccccc32)no1`, the “activity change, negative = inhibition” value was -0.927%.

Consider `CCC1=C(OC(=O)N(CC)CC)N2C(=O)OC(=NCCc3c[nH]c4ccccc34)[C@]2(C)[C@H]2C1=CC[C@H]1C(=O)N(CC)C(=O)[C@H]12`, for which the “activity change, negative = inhibition” value was -2.1%.

With `C/C(CCN1CCc2nc(-c3ccccc3)c(-c3ccccc3)cc2C1)=N\O[C@@H](C)c1cn([C@@H]2COC[C@@H]2O)nn1`, the activity change, negative = inhibition was -2.17% [at 11.5 µM].
